Screening results (PubChem BioAssay)
AMA1 RON2 block – inhibitors of Plasmodium falciparum AMA1-RON2 interaction | AlphaScreen AMA1-biotinylated RON2 peptide binding | Potency, µM (doses to about 58.2 µM), actives largely listed as inhibitors | 360,000 tested, 0.2% active; active = well fitted inhibition curve with a large enough effect; inconclusive = small, poorly fitted or top-dose-only effect; inactive = no such curve, though single readings can be large or run the other way; note: nearly all actives have a fitted effect of over 45% in size
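AMA1 (3D7) with his tag at 25 nM final met compounds first, then biotinylated RON2 peptide at 25 nM; detection used donor plus acceptor beads, 10 µg/mL apiece, read by AlphaScreen after 30 min at room temperature.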
MARV entry inh – inhibitors of Marburg virus binding or cell entry; Potency, µM (doses to about 37.8 µM), hits mostly inhibitors; 300,000 tested, 1.8% active; Marburg virus pseudotyped entry inhibition, cell reporter; calls by dose curve; tested in HEK293 cells
Cycloheximide cs – counter-screen for Shiga toxin inhibitors: cycloheximide protein synthesis inhibition; max response, %; 300,000 tested, 12% active; AID 2314; cell reporter, cycloheximide protein synthesis inhibition counterscreen; in the data active = max response mostly above about 13%, no sharp cut-off; inactive = mostly below about 14%; note: read at 38.3 µM for the half of the compounds with a filed dose
Shiga inhibitor – inhibitors of Shiga toxin in Vero cells; Vero cells, Shiga toxin protein synthesis inhibition reporter; inhibition, % at 38.7 µM; 290,000 tested, 9.2% active; AID 2315; in the data active = inhibition mostly above about 28%, no sharp cut-off; inactive = mostly below about 43%
LASV entry inh – Lassa virus entry inhibition; Lassa virus pseudotype entry inhibition, cell reporter; Potency, µM (doses to about 37.9 µM), usual class: inhibitors; 300,000 tested, 1.2% active; calls by dose curve; tested in HEK293 cells; note: nearly all actives have a fitted effect of over 50% in size
A number is an active result; i = inactive; ? = inconclusive; nt = no result given; [ ] = another dose, or the depositor's remark. Only a selection was taken, and hits are over-represented in it overall.

SMILES | AMA1 RON2 block | MARV entry inh | Cycloheximide cs | Shiga inhibitor | LASV entry inh
COc1ccc(NC(=O)/C(C#N)=C/c2cc(C)n(-c3ccc(N4CCOCC4)c([N+](=O)[O-])c3)c2C)cc1 | i | i | i | i | ?
COCC(C)Nc1ncnc2c1cnn2-c1ccc(Cl)cc1 (stereo not given) | i | ? | 33 | 101 | ?
C=Cc1ccc(CN2C(=O)N(c3cccc(Cl)c3)S(=O)(=O)c3ccccc32)cc1 | nt | nt | nt | nt | i
CCCCS(=O)(=O)N1CN(S(=O)(=O)CCCC)C2NC(=O)NC21 (stereo not given) | i | i | 45 | i | i
CC(O)C(=O)N/N=C/c1ccccc1C(=O)O (stereo not given) | i | i | i | i | i
CCc1nc2ccc(C(=O)NCCOc3ccc(OC)cc3)cn2c1N(C=O)Cc1ccc(OC)cc1 | i | nt | nt | nt | nt
COc1ccc(/C=C(/NC(=O)c2ccco2)C(=O)N2CCc3ccccc32)cc1OC | i | i | i | i | 7.9µM
O=C(OCCN1CCOCC1)c1ccc(Cl)cc1Cl | i | nt | 38.9 | 47.5 | nt
CC(=O)Nc1cccc(C(=O)N/N=C/c2cccnc2)c1 | i | ? | i | i | i
Nc1ncnc2c1ncn2[C@@H]1O[C@H](CO)C[C@H]1O | i | nt | nt | nt | nt
Cc1cnc(NC(=O)C2CCCO2)s1 (stereo not given) | i | i | i | i | i
O=C(Nc1nccs1)c1ccc(S(=O)(=O)N2CCOCC2)cc1 | i | ? | 15 | i | ?
C/C(=N\OC(=O)c1ccc(F)cc1)c1sc(-c2ccccc2)nc1C | i | ? | 19 | i | i
COc1cc(CNc2ccc3[nH]c(=O)[nH]c3c2)ccc1OCc1ccc(Cl)cc1 | i | nt | 29 | 45 | nt
CSCc1ccc(C(=O)NCCSc2ccc(Br)cc2)cc1 | i | ? | 55 | 103 | i
CC(=O)Nc1ccc(/C=N/Nc2nncc3ccccc23)cc1 | i | ? | 50 | 83 | i
O=C(N/N=C/c1ccoc1)c1ccc(Br)cc1 | i | nt | 36 | 36 | nt
COCc1ccc(CN2CCc3c([nH]c4ccccc34)C2C(C)(C)C)o1 (stereo not given) | i | ? | 21 | i | ?
O=C1OCCC1Sc1nnc(-c2ccc(Br)cc2)o1 (stereo not given) | i | ? | i | i | ?
CCOc1ccc(N2C(=O)C3ON(c4ccccc4)C(c4cccs4)C3C2=O)cc1 (stereo not given) | i | i | i | i | i
CCc1cc2c(=O)c(-c3nc4ccccc4[nH]3)coc2cc1OC(=O)N1CCOCC1 | i | i | 24 | i | i
Cc1ccc(-c2csc3nc(CSc4nnc(-c5ccc(Cl)cc5)n4C)[nH]c(=O)c23)cc1 | i[11.6 µM] | i | 13 | i | i
O=C(c1ccc(-n2cccn2)cc1)N1CCc2ccccc2C1 | i | i | 24 | i | i
O=C(c1ccc(F)cc1)N1CCC(c2ccccc2)C1 (stereo not given) | i | i | 41 | 68 | i
C=C(C)COc1ccc(-c2[nH]ncc2-c2ccc(Br)cc2)c(O)c1 | i | 3.3µM | i | i | ?
SMILES | AMA1 RON2 block | MARV entry inh | Cycloheximide cs | Shiga inhibitor | LASV entry inh
Cc1nnc(NC(=O)C2CCN(S(=O)(=O)c3cc([N+](=O)[O-])ccc3Cl)CC2)o1 | i | nt | nt | nt | nt
COc1ccc(Cc2c(-c3cccc(Cl)c3)nc3ccc(Cl)cn23)c(C)c1 | i | nt | nt | nt | nt
CCC(=O)Nc1ccc(NC(=S)NC(=O)c2cc3ccccc3o2)cc1 | i | i | i | i | i
Brc1ccc(CSc2ncnc3nc[nH]c23)cc1 | i | ? | 16 | i | i
CC1CC=CC2C1C(=O)N(Cc1ccccc1)C2c1ccc2ccccc2c1Br (stereo not given) | nt | nt | i | i | nt
CC(=O)Nc1ccc2nc(C)n(Cc3ccc(Cl)cc3)c(=O)c2c1 | i | i | 28 | 53 | i
CCCC(=O)Nc1ccc2nc(SCC(=O)Nc3ccc(N4CCOCC4)c(Cl)c3)sc2c1 | i | ? | 52 | 150 | ?
COc1ccc(C(=O)NC(=S)Nc2ccc(S(N)(=O)=O)cc2)cc1 | i | ? | 17.6 | i | i
COc1ccc2cc(-c3cc(C(=O)O)c4ccccc4n3)ccc2c1 | i | 0.71µM | i | i | 0.35µM
CCOC(=O)c1ccc(NC(=S)N2CCN(CCO)CC2)cc1 | i | ? | i | i | i
O=C(NCC1CC1)c1ccc2c3n(nc2c1)-c1ccc(Cl)cc1CO3 | i | nt | nt | nt | nt
CCC(=O)Nc1ccc(S(=O)(=O)N2CCc3ccccc32)cc1 | i | nt | i | i | nt
O=C(NNC(=O)c1cccs1)c1ccco1 | i | i | i | i | i
COc1ccc(OC)c(CNC(=O)C2CCN(S(=O)(=O)c3ccc4[nH]c(=O)oc4c3)CC2)c1 | nt | nt | nt | nt | i
CCn1c(SCC(=O)Nc2ccc(OC)cc2)nc2nc3c(cc2c1=O)COC(C)(C)C3 | i | nt | i | i | nt
O=C(Nc1nccs1)c1ccc(COc2c(F)c(F)cc(F)c2F)o1 | i | nt | nt | nt | nt
CC1(C)COC(/C=C/c2ccc([N+](=O)[O-])cc2)=N1 | i | ? | 55.7 | 83.9 | ?
C[C@H](N[C@@H](C)CCc1ccccc1)[C@H](O)c1ccc(O)cc1 | nt | i | nt | nt | nt
CCOC(=O)c1ccc(NC(=S)N2CCC(O)CC2)cc1 | i | ? | 39 | i | i
CCOc1ccccc1NC(=O)Cc1coc2cc(C)ccc12 | i | i | i | i | i
COc1cc(O)oc1C=Nc1ccccc1 | i | i | 26.6 | 109.5 | ?
O=C(O)CCNC(=O)CCCn1nnc2ccccc2c1=O | i | nt | i | i | nt
Cc1ccccc1CNC(=O)Nc1ccc(Cl)cc1 | i | ? | 34.2 | 69.3 | i
COC1=C(Nc2ccc(OC)cc2)C(=O)C(OC)=C(Nc2ccc(OC)cc2)C1=O | i | i | nt | nt | i
O=C(CSc1ccsc1[N+](=O)[O-])Nc1cccc(F)c1 | i | nt | 21.4 | i | nt
SMILES | AMA1 RON2 block | MARV entry inh | Cycloheximide cs | Shiga inhibitor | LASV entry inh
O=C(Nc1ccc(Cl)cc1)N1CCc2ccccc2C1 | i | ? | i | i | i
COc1ccc(-c2cc(C(=O)N3CCOCC3)no2)cc1 | i | ? | 30.3 | i | ?
CCOC(=O)c1sc2nc(C)cc(C)c2c1N | i | ? | 50 | 78 | ?
CN(C)C(Cc1ccccc1)C(=O)c1cccs1 (stereo not given) | nt | nt | 13 | i | nt
O=[N+]([O-])c1ccc(/C=N/Nc2ccccn2)cc1 | i | nt | 20.0 | 60.3 | nt
CCn1cc(Cl)c(C(=O)Nc2ccc(OC)c(OC)c2)n1 | i | i | 21.1 | 54.9 | i
CN(Cc1cccs1)C(=O)CCCc1c[nH]c2ccccc12 | i | ? | 46.3 | 73.3 | i
O=C(/C=C/c1ccc(Cl)cc1)Nc1ccc(N2CCCCC2)cc1 | i | ? | i | i | i
O=C(Cn1ncc(Cl)c(Cl)c1=O)NCC1CCCCC1 | i | ? | 30 | i | 18µM
CC(C(=O)Nc1ccncc1)(c1ccccc1)c1ccccc1 | i | i | i | i | i
CCOc1ccc(N/C(SCc2cccc([N+](=O)[O-])c2)=C(/C#N)C(N)=O)cc1 | i | i | i | i | i
COC(=O)c1cccc(Cn2c(Cl)c(/C=N/NC(=O)c3ccco3)sc2=O)c1 | i | nt | 18 | i | nt
Cc1ccc(C(=O)NCc2ccccn2)c(Cl)c1 | i | i | 31 | 63 | ?
